Compounds with a hit are over-represented: about 3.9% of the library has one in this group of screens.
Tb PFK inh = blocks T. brucei phosphofructokinase | hit rate 0.17% among 330,000 | T. brucei PFK, ADP-Glo luminescence | Potency, µM (titrated, usually from 57.5 µM), for inactives: at the highest dose activity, negative = inhibition, hits mostly inhibitors;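 further: 0% = uninhibited 1x PFK enzyme wells and -100% = no-enzyme wells; nearly all actives have a fitted effect of over 60% in size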
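ADP-Glo luminescence quantified ADP after 45 min at room temperature, with 1.25 nM T. brucei PFK, 0.1 mM ATP and 0.5 mM fructose-6-phosphate in pH 8.0 TEA buffer. qHTS titrations up to 57 µM; curves classified by quality.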
BRCA1 expr up = increases BRCA1 expression; MCF7-BRCA1-FFLuc reporter, luminescence, 48 h; response scale: scaled: vehicle 0%, 10 µM genistein 100%; Potency, µM (highest dose often 46.1 µM), for the others: at the highest dose activation, actives largely listed as activators; hit rate 1.1% among 380,000; further: nearly all actives have a fitted effect of over 80% in size
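MCF7-BRCA1-FFLuc cells, 2000/well in phenol-red-free MEM, attached 2 h then treated 48 h at 37 C. Luciferase luminescence read 15 min after reagent; normalized to genistein maximum activation (10microM) and DMSO, concentration-response fitted.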
PLK1 PBD block = blocks phosphopeptide binding to human PLK1 polo-box domain | Plk1 PBD binding of FITC phosphopeptide, fluorescence polarization | Potency, µM, for the others: max response, negative = inhibition, hits mostly inhibitors | hit rate 2.8% among 360,000 | AID 720504; further: series mostly up to about 57 µM; on the % scale 0 is the no-effect control and ±100 the full control effect; nearly all actives have a fitted effect of over 65% in size
VDR inh = inhibitors of human vitamin D receptor; P11473; VDR-SRC2-3 peptide fluorescence polarization, 2 h; Potency, µM, without a hit: max response, negative = inhibition, actives largely listed as inhibitors; hit rate 0.93% among 400,000; further: on the % scale 0 is the no-effect control and ±100 the full control effect
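Measured by FP: displacement of SRC2-3 coactivator peptide from VDR by library compounds, following a two-hour ambient incubation.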
* marks the source's active call; other numbers are inactive results. The call rests on the fitted dose curve; in most records, active means well fitted curve in the direction sought with a large enough effect; inconclusive means small, poorly fitted or top-dose-only effect, or another doubt; inactive means no such curve, though single readings can be large; an effect the other way counts as inactive or inconclusive. Potency means the concentration at half of the fitted maximal effect.

What do the screens show for `CN(C)/C=C/C(=O)c1cnc(-c2cccc(Cl)c2)s1`?
Tb PFK inh: 5.4%; BRCA1 expr up: inconclusive; PLK1 PBD block: -4.3%; VDR inh: -28.2%

Results for NS(=O)(=O)c1ccc(NC(=O)CSC2CCCCC2)cc1 ?
Tb PFK inh: -14.4%; BRCA1 expr up: -13.7%; PLK1 PBD block: 29.9µM*; VDR inh: inconclusive

What do the screens show for `CC(=O)Oc1ccc2occ(/C=N/c3cc(=O)[nH]c(=S)[nH]3)c(=O)c2c1`?
Tb PFK inh: -19.9%; BRCA1 expr up: -16.7%; PLK1 PBD block: 5.32µM*; VDR inh: 28.2µM*

Results for COCc1nc2oc3ccc(C)cc3c(=O)c2cc1C(=O)OC ?
Tb PFK inh: -1.0%; BRCA1 expr up: 3.16µM*; PLK1 PBD block: -18.6%; VDR inh: 0.8%

How did CSc1nc(-c2ccco2)cc(C(F)(F)F)c1C#N do in these assays?
Tb PFK inh: -2.8%; BRCA1 expr up: -1.6%; PLK1 PBD block: 16.8µM*; VDR inh: -25.2%

What do the screens show for `Cc1cc(C)c2nc(N3C(=O)C(O)=C(C(=O)c4ccco4)C3c3ccc(O)cc3)sc2c1` (stereo not given)?
Tb PFK inh: -1.9%; BRCA1 expr up: -15.5%; PLK1 PBD block: 18.9µM*; VDR inh: 79.4µM*

What do the screens show for `CC(C)(C)c1csc(NC(=O)c2ccc(Br)o2)n1`?
Tb PFK inh: -8.7%; BRCA1 expr up: 10µM*; PLK1 PBD block: 0.9%; VDR inh: -19.7%

Results for CCOC(=O)c1c(-c2ccccc2)csc1N1C(=O)Nc2ccccc2N1O ?
Tb PFK inh: 1.4%; BRCA1 expr up: -4.5%; PLK1 PBD block: -15.2%; VDR inh: -14.6%

Results for Cc1ccc(CCNC(=O)CCCn2nc(C)c3c(C)n(-c4ccccc4)nc3c2=O)cc1 ?
VDR inh: 0.4%

Results for Cc1ccc(S(=O)(=O)N2C[C@H]3C(=O)C[C@@H](c4ccccc4)N(S(=O)(=O)c4ccc(C)cc4)[C@H]3C[C@H]2c2cccc(C)c2)cc1 ?
BRCA1 expr up: -0.6%; PLK1 PBD block: 7.0%

What do the screens show for `CC1Cc2ccccc2N1C(=O)CSc1nnc(NC(=O)Cc2cccs2)s1` (stereo not given)?
Tb PFK inh: -17.0%; BRCA1 expr up: -1.2%; PLK1 PBD block: 29.9µM*; VDR inh: 8.7%

How did O=C(Nc1ccc2c(c1)OCCO2)N1CCN(Cc2ccccc2)CC1 do in these assays?
Tb PFK inh: 4.3%; BRCA1 expr up: 12.6µM*; PLK1 PBD block: -3.3%; VDR inh: -15.9%

Results for CC[C@H](NC(=O)[C@H](CCCN=C(N)N)NC(=O)[C@H](Cc1c[nH]c2ccccc12)NC(=O)[C@@H](N)CS)C(=O)N[C@@H](CCCN=C(N)N)C(=O)N[C@@H](Cc1ccc(O)cc1)C(N)=O ?
VDR inh: 39.8µM*

What do the screens show for `NC(=O)c1ccc(SCC(=O)OCC(=O)NC2CCCCCCC2)c([N+](=O)[O-])c1`?
Tb PFK inh: 1.2%; BRCA1 expr up: 0.0%; PLK1 PBD block: 23.8µM*; VDR inh: -17.9%

How did CN(C)c1ccc(-c2nnc(SCC(=O)NCc3ccco3)n2C)cc1 do in these assays?
BRCA1 expr up: 0.0%

How did Cc1ccc(NCc2ccccc2OCc2ccccc2F)cc1 do in these assays?
Tb PFK inh: 0.3%; BRCA1 expr up: -31.6%; PLK1 PBD block: -5.9%; VDR inh: 12.5%

How did CCc1ccccc1NC(=O)Nc1ccc2c(c1)N(CC)C(=O)c1ccccc1S2 do in these assays?
VDR inh: 4.8%

How did O=C(Nc1ccc(C(=O)Nc2ccc(C(=O)Nc3ccc(S(=O)(=O)O)c4cc(S(=O)(=O)O)cc(S(=O)(=O)O)c34)cc2)cc1)Nc1ccc(C(=O)Nc2ccc(C(=O)Nc3ccc(S(=O)(=O)O)c4cc(S(=O)(=O)O)cc(S(=O)(=O)O)c34)cc2)cc1 do in these assays?
VDR inh: 5.62µM*

Results for Cc1ccc(CC2CC(=O)N(Cc3ccco3)C2=O)cc1 (stereo not given) ?
Tb PFK inh: 1.5%; BRCA1 expr up: 0.3%; PLK1 PBD block: -23.5%; VDR inh: inconclusive

Results for Cc1cc(=O)[nH]c(SCC(=O)Nc2nnc(SCc3ccccc3)s2)n1 ?
Tb PFK inh: -2.2%; BRCA1 expr up: 10.4%; PLK1 PBD block: 23.8µM*; VDR inh: 10.5%

Results for Cc1[nH]ccc2cc3nc4ccccc4c3cc12 ?
BRCA1 expr up: -51.5%; PLK1 PBD block: 2.0%

How did O=C(Nc1ccc(N2CCOCC2)c2nonc12)C1CCCC1 do in these assays?
Tb PFK inh: -1.0%; BRCA1 expr up: inconclusive; PLK1 PBD block: 18.9µM*; VDR inh: -22.1%

What do the screens show for `CCOc1ccccc1NC(=O)c1nn(-c2ccc(OC)cc2)c(=O)c2c1c1ccccc1n2C`?
VDR inh: -0.6%

Results for O=C(c1cccnc1Cl)N1CCOCC1 ?
Tb PFK inh: 2.0%; BRCA1 expr up: -11.2%; PLK1 PBD block: 18.9µM*; VDR inh: inconclusive

How did CC1=NN(c2cccc(C(=O)O)c2)C(=O)/C1=C\C=C\c1ccco1 do in these assays?
Tb PFK inh: 21.3µM*; BRCA1 expr up: 32.4%; PLK1 PBD block: 8.44µM*; VDR inh: inconclusive
